This note sets out measurements from article PMC7862700, “An all-to-all approach to the identification of sequence-specific readers for epigenetic DNA modifications on cytosine”.

Holding throughout (assay): DAPPL (digital affinity profiling via proximity ligation, sequencing); 10 mM Tris-HCl pH 7.5, 50 mM NaCl, 1 mM DTT, 4% glycerol, room temperature, 30 min; GST-TFs on glutathione beads, 16-mer random dsDNA library, 0.1% formaldehyde crosslink after washing; high values mean tight binding
For one assay, the target named is T1, FLI1 (Homo sapiens, UniProt Q01543 1-452).
T1 sequence: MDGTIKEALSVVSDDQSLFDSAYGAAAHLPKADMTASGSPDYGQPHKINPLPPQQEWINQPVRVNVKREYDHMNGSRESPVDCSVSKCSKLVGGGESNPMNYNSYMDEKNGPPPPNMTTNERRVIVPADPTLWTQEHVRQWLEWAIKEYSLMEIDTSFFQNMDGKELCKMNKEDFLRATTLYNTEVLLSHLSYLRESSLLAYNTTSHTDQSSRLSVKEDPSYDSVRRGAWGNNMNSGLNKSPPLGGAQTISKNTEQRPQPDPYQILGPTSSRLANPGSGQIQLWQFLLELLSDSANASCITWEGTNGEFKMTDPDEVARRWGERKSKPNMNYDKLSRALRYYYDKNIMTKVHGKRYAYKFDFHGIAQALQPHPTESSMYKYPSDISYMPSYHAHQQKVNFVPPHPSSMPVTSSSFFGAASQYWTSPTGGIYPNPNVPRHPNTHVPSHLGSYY
Conditions: protein: recombinant; tags: N-terminal GST; dsDNA, one strand shown. Put shortly:
(§1)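 Pools of DNA-barcoded human transcription factors, expressed in yeast as GST fusions on glutathione beads and combined with a tag-only sample, were incubated with 200 nmole of a 16-mer random double-stranded DNA library. Incubation took 30 min at room temperature in Tris/NaCl/DTT/glycerol buffer and was followed by washing, 0.1% formaldehyde crosslinking, proximity ligation (BsaI/T4 ligase, 1 h, 37 °C), PCR amplification and sequencing on an Illumina NextSeq500. Binding signal is the ratio of a hexamer's read frequency for a factor to its frequency for the tag-only sample.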

The target in a further assay is T2, ELK1 (Homo sapiens, UniProt P19419 1-428).
T2 sequence: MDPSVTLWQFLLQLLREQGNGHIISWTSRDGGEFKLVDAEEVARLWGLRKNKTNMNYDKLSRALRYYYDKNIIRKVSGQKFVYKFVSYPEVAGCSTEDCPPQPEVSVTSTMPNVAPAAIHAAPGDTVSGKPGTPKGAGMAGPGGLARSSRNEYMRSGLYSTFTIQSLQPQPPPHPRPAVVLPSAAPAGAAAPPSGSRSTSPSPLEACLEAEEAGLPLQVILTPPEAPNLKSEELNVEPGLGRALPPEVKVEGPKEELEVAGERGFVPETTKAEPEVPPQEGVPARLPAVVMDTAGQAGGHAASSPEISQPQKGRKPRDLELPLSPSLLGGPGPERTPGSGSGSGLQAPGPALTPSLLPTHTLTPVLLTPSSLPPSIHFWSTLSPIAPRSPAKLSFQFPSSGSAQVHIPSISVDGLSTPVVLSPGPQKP
Conditions: protein: recombinant; tags: N-terminal GST; dsDNA, one strand shown. Summed up:
as §1

The next assay deals with T3, GABPA (Homo sapiens, UniProt Q06546 1-454).
T3 sequence: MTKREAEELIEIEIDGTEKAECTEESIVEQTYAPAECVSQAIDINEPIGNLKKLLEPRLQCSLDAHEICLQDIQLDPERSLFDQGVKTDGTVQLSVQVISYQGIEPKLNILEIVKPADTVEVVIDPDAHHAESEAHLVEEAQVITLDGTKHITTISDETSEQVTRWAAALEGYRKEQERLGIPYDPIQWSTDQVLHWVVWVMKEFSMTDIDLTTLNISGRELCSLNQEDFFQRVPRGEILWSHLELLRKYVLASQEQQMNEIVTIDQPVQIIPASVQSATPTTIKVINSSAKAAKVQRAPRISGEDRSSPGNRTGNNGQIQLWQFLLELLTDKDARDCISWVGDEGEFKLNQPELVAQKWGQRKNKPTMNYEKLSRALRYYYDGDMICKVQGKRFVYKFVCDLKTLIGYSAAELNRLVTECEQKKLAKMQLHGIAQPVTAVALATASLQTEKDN
Conditions: protein: recombinant; tags: N-terminal GST; dsDNA, one strand shown. Put shortly: as §1

The target in a further assay is T4, ERG (Homo sapiens, UniProt P11308 1-479).
T4 sequence: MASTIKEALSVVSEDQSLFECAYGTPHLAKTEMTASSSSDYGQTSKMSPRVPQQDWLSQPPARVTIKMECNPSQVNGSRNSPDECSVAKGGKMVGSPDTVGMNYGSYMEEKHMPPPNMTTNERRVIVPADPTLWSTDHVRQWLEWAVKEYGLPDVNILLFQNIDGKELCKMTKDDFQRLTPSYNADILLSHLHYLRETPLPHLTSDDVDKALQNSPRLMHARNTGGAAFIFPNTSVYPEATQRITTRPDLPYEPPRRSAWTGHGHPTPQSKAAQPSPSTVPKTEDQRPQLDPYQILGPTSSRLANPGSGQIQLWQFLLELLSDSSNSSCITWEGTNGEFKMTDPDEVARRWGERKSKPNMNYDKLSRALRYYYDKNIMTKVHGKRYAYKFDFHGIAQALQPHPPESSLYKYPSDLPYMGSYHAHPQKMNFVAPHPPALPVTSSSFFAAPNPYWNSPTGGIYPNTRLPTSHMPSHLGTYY
Particulars: protein: recombinant; tags: N-terminal GST; dsDNA, one strand shown. Summed up: as §1

For the next assay, the target named is ELF1 (Homo sapiens, UniProt P32519 1-619). Conditions: protein: recombinant; tags: N-terminal GST; dsDNA, one strand shown. Put shortly:
as §1

Another assay concerns the target T5, EHF (Homo sapiens, UniProt Q9NZC4 1-300).
T5 sequence: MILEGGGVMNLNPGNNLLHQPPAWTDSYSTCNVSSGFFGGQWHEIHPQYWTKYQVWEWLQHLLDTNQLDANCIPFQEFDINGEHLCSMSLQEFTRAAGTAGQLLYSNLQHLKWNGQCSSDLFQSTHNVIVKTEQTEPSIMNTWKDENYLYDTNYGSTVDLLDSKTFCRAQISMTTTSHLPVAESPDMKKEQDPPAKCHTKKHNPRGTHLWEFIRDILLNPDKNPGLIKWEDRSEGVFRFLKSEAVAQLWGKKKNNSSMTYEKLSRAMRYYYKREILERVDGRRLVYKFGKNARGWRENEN
Conditions: protein: recombinant; tags: N-terminal GST; dsDNA, one strand shown. Put shortly:
as §1

The target in a further assay is SPI1 (Homo sapiens, UniProt P17947 1-270). Particulars: protein: recombinant; tags: N-terminal GST; dsDNA, one strand shown. Put shortly:
as §1

Another assay concerns the target SPIB (Homo sapiens, UniProt Q01892 1-262). Conditions: protein: recombinant; tags: N-terminal GST; dsDNA, one strand shown. Put shortly:
as §1

In the next assay the target is T6, ELK3 (Homo sapiens, UniProt P41970 1-407).
T6 sequence: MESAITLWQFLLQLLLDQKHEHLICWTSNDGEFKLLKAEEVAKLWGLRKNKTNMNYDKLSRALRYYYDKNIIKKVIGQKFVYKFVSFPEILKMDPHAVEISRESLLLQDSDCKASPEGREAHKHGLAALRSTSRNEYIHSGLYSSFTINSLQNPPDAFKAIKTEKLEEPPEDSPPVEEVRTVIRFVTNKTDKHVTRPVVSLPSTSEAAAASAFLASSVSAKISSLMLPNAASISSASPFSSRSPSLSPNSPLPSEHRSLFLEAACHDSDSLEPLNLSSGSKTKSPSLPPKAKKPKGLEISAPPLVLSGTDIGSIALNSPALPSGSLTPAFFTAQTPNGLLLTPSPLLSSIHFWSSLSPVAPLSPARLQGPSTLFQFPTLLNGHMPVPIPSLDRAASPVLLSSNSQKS
Particulars: protein: recombinant; tags: N-terminal GST; dsDNA, one strand shown. Summed up:
as §1

Another assay concerns the target T7, FEV (Homo sapiens, UniProt Q99581 1-238).
T7 sequence: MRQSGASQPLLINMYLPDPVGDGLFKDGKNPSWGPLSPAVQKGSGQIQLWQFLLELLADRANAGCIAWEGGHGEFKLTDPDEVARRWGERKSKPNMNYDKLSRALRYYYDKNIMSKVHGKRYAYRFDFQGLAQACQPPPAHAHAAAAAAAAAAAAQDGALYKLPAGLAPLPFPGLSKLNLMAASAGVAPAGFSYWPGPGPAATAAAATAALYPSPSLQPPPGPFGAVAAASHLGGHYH
Particulars: protein: recombinant; tags: N-terminal GST; dsDNA, one strand shown. Summed up:
as §1

The next assay concerns the target ETV5 (Homo sapiens, UniProt P41161 1-510). Conditions: protein: recombinant; tags: N-terminal GST; dsDNA, one strand shown. Summed up:
as §1

For a further assay, the target named is HSF1 (Homo sapiens, UniProt Q00613 1-529). Conditions: protein: recombinant; tags: N-terminal GST; chain copies: 3; dsDNA, one strand shown. Put shortly:
as §1

In the next assay the target is T8, SPIC (Homo sapiens, UniProt Q8N5J4 1-248).
T8 sequence: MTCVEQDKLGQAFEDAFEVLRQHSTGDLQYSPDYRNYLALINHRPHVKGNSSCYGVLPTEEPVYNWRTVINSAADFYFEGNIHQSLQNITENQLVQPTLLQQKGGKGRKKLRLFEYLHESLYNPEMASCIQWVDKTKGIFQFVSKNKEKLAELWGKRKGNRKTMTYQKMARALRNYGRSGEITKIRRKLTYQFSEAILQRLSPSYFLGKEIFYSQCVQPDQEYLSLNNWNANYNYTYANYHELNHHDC
Particulars: protein: recombinant; tags: N-terminal GST; dsDNA, one strand shown. Summed up:
as §1

A further assay deals with ELF4 (Homo sapiens, UniProt Q99607 1-663). Conditions: protein: recombinant; tags: N-terminal GST; dsDNA, one strand shown. Summed up: as §1
A further assay addresses T9, ELK4 (Homo sapiens, UniProt P28324-2 1-405).
T9 sequence: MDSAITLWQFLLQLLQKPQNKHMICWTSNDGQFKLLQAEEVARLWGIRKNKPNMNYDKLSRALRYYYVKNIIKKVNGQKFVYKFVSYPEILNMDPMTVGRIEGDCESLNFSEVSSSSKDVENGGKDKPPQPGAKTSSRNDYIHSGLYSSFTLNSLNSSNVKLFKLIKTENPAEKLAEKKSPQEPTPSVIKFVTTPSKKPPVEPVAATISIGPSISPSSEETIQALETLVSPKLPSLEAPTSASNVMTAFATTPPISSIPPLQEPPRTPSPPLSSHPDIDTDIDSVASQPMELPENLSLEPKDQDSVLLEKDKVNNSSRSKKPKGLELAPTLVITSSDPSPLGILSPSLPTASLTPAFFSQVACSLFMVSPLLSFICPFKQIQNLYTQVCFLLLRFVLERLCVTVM
Particulars: protein: recombinant; tags: N-terminal GST; dsDNA, one strand shown. Put shortly: as §1

Another assay deals with T10, ETV2 (Homo sapiens, UniProt O00321 1-342).
T10 sequence: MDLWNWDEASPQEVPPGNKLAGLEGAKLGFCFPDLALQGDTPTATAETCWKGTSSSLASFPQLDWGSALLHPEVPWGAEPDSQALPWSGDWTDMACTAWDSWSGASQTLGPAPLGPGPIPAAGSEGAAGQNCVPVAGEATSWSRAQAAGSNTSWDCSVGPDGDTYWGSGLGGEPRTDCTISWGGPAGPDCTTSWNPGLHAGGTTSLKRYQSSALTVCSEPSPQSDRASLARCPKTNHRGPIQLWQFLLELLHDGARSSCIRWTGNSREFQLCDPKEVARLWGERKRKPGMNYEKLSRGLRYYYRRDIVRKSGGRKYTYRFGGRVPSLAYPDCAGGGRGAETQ
Particulars: protein: recombinant; tags: N-terminal GST; dsDNA, one strand shown. Put shortly: as §1

The next assay has as its target T11, ELF3 (Homo sapiens, UniProt P78545 1-371).
T11 sequence: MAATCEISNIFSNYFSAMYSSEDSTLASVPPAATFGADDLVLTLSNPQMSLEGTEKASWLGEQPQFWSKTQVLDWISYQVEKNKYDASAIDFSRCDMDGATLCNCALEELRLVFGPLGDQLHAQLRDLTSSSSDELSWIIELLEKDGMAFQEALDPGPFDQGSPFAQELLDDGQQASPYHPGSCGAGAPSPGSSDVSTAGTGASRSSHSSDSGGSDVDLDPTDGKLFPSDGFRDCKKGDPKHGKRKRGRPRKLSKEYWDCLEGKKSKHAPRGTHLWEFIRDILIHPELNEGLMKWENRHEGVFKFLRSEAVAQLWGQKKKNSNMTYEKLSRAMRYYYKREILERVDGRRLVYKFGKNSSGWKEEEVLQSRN
Particulars: protein: recombinant; tags: N-terminal GST; dsDNA, one strand shown. Put shortly: as §1

In the next assay the target is CRX (Homo sapiens, UniProt O43186 1-299). Particulars: protein: recombinant; tags: N-terminal GST; dsDNA, one strand shown. Put shortly:
as §1

The target of a further assay is ETV1 (Homo sapiens, UniProt P50549 1-477). Particulars: protein: recombinant; tags: N-terminal GST; dsDNA, one strand shown. Summed up:
as §1

Sequence of CRX (O43186 whole entry): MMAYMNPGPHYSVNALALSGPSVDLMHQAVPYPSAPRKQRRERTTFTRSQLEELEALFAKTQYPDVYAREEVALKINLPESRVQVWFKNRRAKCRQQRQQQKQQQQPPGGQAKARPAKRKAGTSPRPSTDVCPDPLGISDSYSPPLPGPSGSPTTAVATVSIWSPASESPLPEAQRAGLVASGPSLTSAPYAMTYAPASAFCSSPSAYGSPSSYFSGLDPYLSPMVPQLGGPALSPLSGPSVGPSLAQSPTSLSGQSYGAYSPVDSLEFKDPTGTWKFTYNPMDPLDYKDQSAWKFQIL
Sequence of SPIB (Q01892 whole entry): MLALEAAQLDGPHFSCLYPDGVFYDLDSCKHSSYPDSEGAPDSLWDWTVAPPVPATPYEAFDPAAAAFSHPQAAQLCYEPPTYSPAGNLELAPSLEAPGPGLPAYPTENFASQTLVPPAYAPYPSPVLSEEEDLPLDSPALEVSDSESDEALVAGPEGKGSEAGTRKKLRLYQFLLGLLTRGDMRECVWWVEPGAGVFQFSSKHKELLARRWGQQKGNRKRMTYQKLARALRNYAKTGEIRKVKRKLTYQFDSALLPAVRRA
Sequence of ETV5 (P41161 whole entry): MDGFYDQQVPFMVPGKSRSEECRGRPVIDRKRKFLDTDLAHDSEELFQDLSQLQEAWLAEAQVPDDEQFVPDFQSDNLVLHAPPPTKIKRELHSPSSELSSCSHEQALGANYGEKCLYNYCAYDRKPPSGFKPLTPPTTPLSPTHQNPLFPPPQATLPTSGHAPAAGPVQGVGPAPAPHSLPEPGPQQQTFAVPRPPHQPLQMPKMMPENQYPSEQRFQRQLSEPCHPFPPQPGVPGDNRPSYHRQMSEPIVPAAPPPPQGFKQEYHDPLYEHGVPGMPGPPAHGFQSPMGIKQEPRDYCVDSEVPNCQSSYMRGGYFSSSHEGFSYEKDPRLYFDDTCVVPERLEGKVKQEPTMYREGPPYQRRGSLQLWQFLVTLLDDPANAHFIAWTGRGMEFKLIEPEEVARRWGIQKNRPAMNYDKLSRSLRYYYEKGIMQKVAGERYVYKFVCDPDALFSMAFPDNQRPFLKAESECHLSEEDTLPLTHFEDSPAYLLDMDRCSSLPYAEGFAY
Sequence of ETV1 (P50549 whole entry): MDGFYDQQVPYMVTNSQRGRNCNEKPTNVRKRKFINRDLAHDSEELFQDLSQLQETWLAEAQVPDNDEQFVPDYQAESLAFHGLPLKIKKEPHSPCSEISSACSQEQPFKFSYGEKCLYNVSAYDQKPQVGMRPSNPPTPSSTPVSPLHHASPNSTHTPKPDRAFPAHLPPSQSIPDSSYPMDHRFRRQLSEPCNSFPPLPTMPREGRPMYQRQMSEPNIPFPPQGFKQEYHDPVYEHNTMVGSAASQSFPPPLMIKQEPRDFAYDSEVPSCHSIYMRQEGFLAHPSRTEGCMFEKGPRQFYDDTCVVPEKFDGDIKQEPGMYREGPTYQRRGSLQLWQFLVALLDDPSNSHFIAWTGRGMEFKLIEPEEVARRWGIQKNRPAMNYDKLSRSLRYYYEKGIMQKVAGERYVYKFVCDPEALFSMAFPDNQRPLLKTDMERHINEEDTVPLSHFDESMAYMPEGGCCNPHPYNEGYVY
Sequence of ELF1 (P32519 whole entry): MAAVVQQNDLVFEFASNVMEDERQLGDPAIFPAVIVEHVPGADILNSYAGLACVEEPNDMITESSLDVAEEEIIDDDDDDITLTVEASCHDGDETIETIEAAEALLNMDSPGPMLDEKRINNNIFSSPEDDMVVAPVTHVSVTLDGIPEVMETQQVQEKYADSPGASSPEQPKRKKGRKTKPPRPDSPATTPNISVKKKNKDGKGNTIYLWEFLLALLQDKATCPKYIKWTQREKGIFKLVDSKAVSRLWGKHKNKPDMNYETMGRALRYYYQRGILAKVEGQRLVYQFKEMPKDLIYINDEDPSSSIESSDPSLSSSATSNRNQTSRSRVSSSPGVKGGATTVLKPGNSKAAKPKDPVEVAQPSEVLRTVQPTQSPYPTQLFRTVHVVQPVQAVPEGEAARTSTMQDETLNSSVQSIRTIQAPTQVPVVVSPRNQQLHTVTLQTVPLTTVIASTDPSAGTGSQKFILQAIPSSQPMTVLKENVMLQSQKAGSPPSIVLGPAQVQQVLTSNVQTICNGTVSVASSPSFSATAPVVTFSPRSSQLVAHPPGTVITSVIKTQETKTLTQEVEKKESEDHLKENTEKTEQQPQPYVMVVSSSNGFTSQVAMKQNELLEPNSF
Sequence of HSF1 (Q00613 whole entry): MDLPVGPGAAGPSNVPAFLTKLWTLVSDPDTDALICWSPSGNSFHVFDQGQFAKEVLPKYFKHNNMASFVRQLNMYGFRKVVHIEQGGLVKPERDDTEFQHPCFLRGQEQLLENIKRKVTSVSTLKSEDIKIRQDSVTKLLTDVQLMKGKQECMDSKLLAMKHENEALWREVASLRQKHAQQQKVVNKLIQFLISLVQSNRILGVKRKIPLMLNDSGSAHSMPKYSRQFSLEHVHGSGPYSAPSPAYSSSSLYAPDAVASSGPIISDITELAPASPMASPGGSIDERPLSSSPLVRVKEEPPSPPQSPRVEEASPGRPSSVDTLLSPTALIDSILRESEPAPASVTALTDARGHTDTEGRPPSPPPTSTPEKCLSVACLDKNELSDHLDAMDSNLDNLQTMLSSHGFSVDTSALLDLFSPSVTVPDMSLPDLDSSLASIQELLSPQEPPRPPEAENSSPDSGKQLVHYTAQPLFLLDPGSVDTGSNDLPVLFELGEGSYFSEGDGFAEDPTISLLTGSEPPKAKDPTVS
Sequence of ELF4 (Q99607 whole entry): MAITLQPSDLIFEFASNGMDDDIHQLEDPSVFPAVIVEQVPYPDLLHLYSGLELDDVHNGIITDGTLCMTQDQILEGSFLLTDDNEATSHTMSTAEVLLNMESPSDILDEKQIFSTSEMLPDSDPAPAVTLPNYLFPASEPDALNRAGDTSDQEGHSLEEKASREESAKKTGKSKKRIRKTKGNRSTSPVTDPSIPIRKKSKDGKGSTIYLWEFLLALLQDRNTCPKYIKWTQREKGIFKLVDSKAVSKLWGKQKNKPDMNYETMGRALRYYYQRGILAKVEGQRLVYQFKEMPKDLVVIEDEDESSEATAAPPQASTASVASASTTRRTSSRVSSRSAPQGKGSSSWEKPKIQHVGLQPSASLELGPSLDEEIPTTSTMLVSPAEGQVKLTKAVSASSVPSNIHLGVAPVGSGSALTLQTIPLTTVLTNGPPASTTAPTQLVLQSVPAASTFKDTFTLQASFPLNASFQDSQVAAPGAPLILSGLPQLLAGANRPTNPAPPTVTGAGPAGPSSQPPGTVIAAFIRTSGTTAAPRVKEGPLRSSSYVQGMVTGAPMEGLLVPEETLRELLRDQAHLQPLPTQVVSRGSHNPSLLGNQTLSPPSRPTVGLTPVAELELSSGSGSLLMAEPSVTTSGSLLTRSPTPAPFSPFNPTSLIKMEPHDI

As to CTAAAG, the binding signal is 1.39 fold enrichment (6-mer frequency, TF over GST control) with FLI1; 1.35 fold enrichment (6-mer frequency, TF over GST control) with ELK1; 1.45 fold enrichment (6-mer frequency, TF over GST control) with GABPA; 1.36 fold enrichment (6-mer frequency, TF over GST control) with ERG; 1.39 fold enrichment (6-mer frequency, TF over GST control) with ELF1; 1.35 fold enrichment (6-mer frequency, TF over GST control) in the assay with EHF. Further, the binding signal in the assay with SPI1 is 1.3 fold enrichment (6-mer frequency, TF over GST control); with SPIB it was 1.31 fold enrichment (6-mer frequency, TF over GST control); with ELK3, 1.49 fold enrichment (6-mer frequency, TF over GST control); with FEV, 1.29 fold enrichment (6-mer frequency, TF over GST control); in the assay with ETV5, 1.29 fold enrichment (6-mer frequency, TF over GST control); with HSF1 it was 1.48 fold enrichment (6-mer frequency, TF over GST control). The binding signal with SPIC is 1.36 fold enrichment (6-mer frequency, TF over GST control); with ELF4, 1.34 fold enrichment (6-mer frequency, TF over GST control); in the assay with ELK4, 1.44 fold enrichment (6-mer frequency, TF over GST control); in the assay with ETV2, 1.29 fold enrichment (6-mer frequency, TF over GST control); in the assay with ELF3, 1.44 fold enrichment (6-mer frequency, TF over GST control); in the assay with CRX, 1.85 fold enrichment (6-mer frequency, TF over GST control). In addition, the binding signal with ETV1 is 1.45 fold enrichment (6-mer frequency, TF over GST control).
